# Reference: the OligoGym collection
# Molecular target: FNTB
# Test: pooled miR-30 sensor sort-seq; sequence = guide strand
# Details: shRNA
row,Sequence,sensor-assay potency score (higher = more potent)
1,TTGAACTTGTAAGAACTGAAGA,-0.977
2,AAGGTGTGGATACTGACCGGGT,-0.0926
3,TTGTCGAAGGCCTCTTTTCAGA,-1.02
4,TCATCTAGCAGTTCCAAGCTGT,0.0729
5,TCCACCAGCTTGTTGCAGCGGC,-1.13
6,TATTGAAACGTATAAACCTTGT,-0.892
7,TATAAACCTTGTCTGACTGGGG,0.554
8,TTTTCTTCTACTTTTGCCTGTT,0.0828
9,TTGTAAGAACTGAAGACCTCTT,0.275
10,TTAAGCTCCTCAAAACCTGGGA,-0.317
11,AAGAACTGAAGACCTCTTGGAT,-0.153
12,TACAAGGTGGTTGAACTTGTAA,-0.905
13,TAGAAAGTATGTAGTGGCCTGG,-0.497
14,TACTTTTGCCTGTTCTATGGAC,-0.547
15,TTTGCCTGTTCTATGGACGTGA,0.213
16,ATCTGTAGCCACTATCTGGGGG,-0.8

# Molecular target: FOXK1
# Test: as above
# Details: shRNA
row,Sequence,sensor-assay potency score (higher = more potent)
1,TTGGGTCGCAAGGAGCTGCAAA,-0.645
2,TTCAAAGAGAGGTTGTGCCGGA,0.647
3,TAAACTGTTCGTGGGAACCGCA,-0.882
4,TGGATCTTGATGGCCGTGCTGG,-0.887
5,TTCTTTGTGATAGAGCGACGTG,-0.986
6,TTTGGGAATACCGGTACTCTGG,-1.08
7,ATGAGGAACTCGAACTCGCGGC,-0.982
8,TTTGATAAAGTAACGGTTCAAA,-0.935
9,TTGCTGCAAACTCTGCTGCCAG,-1.02
10,TGATAGAGCGACGTGAACTGGA,0.268
11,TTTGACTCATCCTTGGGGCTGT,0.206
12,TTGCCGGCTAAACTGTTCGTGG,-1.1

# Molecular target: FOXN4
# Test: as above
# Details: shRNA
row,Sequence,sensor-assay potency score (higher = more potent)
1,TGAGTTTCGAATAATTCCTGAC,-0.212
2,TCAGTGTTCATGTCGGTGCTGA,-0.14
3,ATTCCTGACATTATGGATGAGG,-0.583
4,TTGAGATGAATGCACAGCCACG,-1.27
5,ATGTTGATGAAGTCTACAGGAG,-1.25
6,TGAAGCTGTAGATCTCGCTCAC,0.304
7,TCCTCCATCTTGTCGATGCGGG,-1.47
8,TTCAGAGACAGGTTGTGCCGCA,0.475
9,TTGCCATCTGCTGCAGCCGAGG,-1.85
10,TCAGCTTGTCCAACTCCTCAGG,-0.891
11,TAGATCTCGCTCACAGGCAGGC,-0.142
